Test results from PubChem BioAssay AID1626 (SRMLSC, 2009).
The whole screen tested about 220,000 compounds, of which about 2,000 (0.91%) were called active. Inconclusive results (about 2%) are left out. The list is a sample of the results. Potency and affinity values are given separately. A number with no mark means an inactive call. Rule as the data show it: inconclusive = inhibition above about 80% without an active follow-up result; inactive = below that; test concentration not stated here.

test: M. tuberculosis H37Rv growth inhibitors, H37Rv strain (AID 1626); settings: active compounds read high, concentration not given here;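 also: bacteria incubated seven days before Alamar blue readout; 0% = bacteria only wells and 100% = bacteria with antibiotic wells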

SMILES	inhibition
Nc1nn(-c2cccc(F)n2)cc1-c1ccccc1	-5.22%
O=C(COc1ccc(Cl)cc1)Nc1ccccc1N1CCOCC1	-1.58%
CCCNC(=O)COC(=O)c1cc(SC)ccc1Cl	7.67%
CC(C)(C)NC(=O)COC(=O)c1cc(F)c(F)cc1Cl	38.6%
CCCCNC(=O)COC(=O)c1ccc(Cl)c(S(N)(=O)=O)c1	-0.33%
CC(C)NC(=O)COC(=O)c1cc(Br)ccc1Cl	4%
CCCCNC(=O)COC(=O)c1ccc(F)cc1Cl	10.1%
CNC(=O)COC(=O)c1cc(F)c(F)cc1Cl	4.23%
CC(/C=C/c1ccccc1)=N\Nc1nc(-c2ccccc2)cs1	5.57%
CCCCn1nnc(NC(=O)c2ccc(-c3ccccc3[N+](=O)[O-])o2)n1	9.1%
CCc1ccc(NS(=O)(=O)c2ccc(OC)c(C)c2)cc1	16.8%
Cc1nn(C(=O)c2c(-c3ccccc3)noc2C)c(C)c1N=Nc1cc(C(F)(F)F)cc(C(F)(F)F)c1	4.12%
COC(=O)CNC(=O)C1CCN(c2nc(C)cc(C)n2)CC1	-8.28%
CCOC(=O)CN1C(=O)C(CC)Oc2ccccc21 (centres undefined)	-1.23%
CCOC(=O)N1c2ccccc2C=CC1OCC (centres undefined)	-8.15%
O=C(CN1CCN(c2ccccc2Cl)CC1)NC1CCCc2ccccc21 (centres undefined)	14.2%
CCCC1(CCC)C(=O)NC(=NCc2ccccc2)NC1=O	-6.66%
CCCCOc1cccc(C(=O)O)c1	-6.88%
CCCCOc1cccc(-c2nnc(N)s2)c1	37.6%
C=CCCCCCCCC(=O)OC	-15.6%
O=C(CSc1n[nH]c(-c2cccs2)n1)NCc1ccc2c(c1)OCO2	6.67%
CCOC(=O)Nc1c(C)n(C)n(-c2ccccc2)c1=O	-5.08%
COC(=O)c1ccccc1NC(=O)CSc1nnc(-c2ccc(C)cc2)o1	6.5%
O=C(OCC#CCSc1nnc(-c2cccc3ccccc23)o1)c1ccco1	64.9%
Cc1ccc(-c2nnc(-c3ccc(NC(=O)c4ccco4)cc3)o2)cc1	6.39%

SMILES	inhibition
O=C(OCc1nnc(-c2ccccc2)o1)c1ccco1	5.59%
Cc1ccc(CN2CCc3c(OCC(=O)Nc4cc(C)ccc4C)cccc3C2=O)cc1	4.57%
CC1CCCCN1S(=O)(=O)c1ccc(S(=O)(=O)N2CCN(c3ccccc3)CC2)cc1 (centres undefined)	-4.53%
O=C(c1ccco1)N1CCN(S(=O)(=O)c2ccc(C3CCCCC3)cc2)CC1	-4.85%
CCOc1ccc(N2CC(=O)N(c3ccc(OCC)cc3)CC2=O)cc1	-2.5%
CCOc1ccc(N2C(=O)CNC2=S)cc1	-2.82%
CCOC(=O)c1cnc2ccc(OC)cc2c1NCc1ccccc1	20.8%
CCOC(=O)c1cnc2ccc(OCC)cc2c1NCc1cccnc1	10.7%
CCSc1nnc(NC(=O)C2Cc3ccccc3CN2C(=O)c2ccco2)s1 (centres undefined)	-9.18%
COC(=O)CC1COc2ccccc2N1C(=O)c1ccc(OC)cc1 (centres undefined)	-4.78%
COc1ccccc1C1C([N+](=O)[O-])=C(N)Oc2c1c(=O)oc1ccccc21 (centres undefined)	-2.62%
N#CC1=C(N)NC(SCC(=O)c2ccc(Cl)cc2)=C(C#N)C12CCCC2	21.4%
N#CC1=C(N)NC(SCC(=O)c2ccc(Br)cc2)=C(C#N)C12CCCCC2	79.4%
CCN(CC)CCOC(=O)c1ccc(NC(=O)c2cn(-c3ccccc3)nc2-c2cccs2)cc1	31.3%
Cc1c(CN2CCCCC2C)c(=O)n(-c2ccccc2)n1C (centres undefined)	-1.26%
CNC(=O)Nc1ccc2nc(C)sc2c1	-3.76%
CCN1CCN(c2cc(C)c3cc(NC(=O)c4ccc(Br)o4)ccc3n2)CC1	-5.55%
Cc1cc(N2CCN(C)CC2)nc2ccc(NC(=O)c3ccc(Br)o3)cc12	5.2%
CCCC(=O)Nc1nc2ccc(NC(=O)c3ccc(Br)o3)cc2s1	-1.78%
CCN1CCN(c2cc(C)c3cc(NC(=O)c4cccnc4Cl)ccc3n2)CC1	-2.95%
Cc1cc(N2CCN(C)CC2)nc2ccc(NC(=O)c3cccnc3Cl)cc12	-11.1%
Cc1nc2ccc(NC(=O)c3ccco3)cc2s1	5.89%
Cc1nc2ccc(NC(=O)N(C)c3ccccc3)cc2s1	76.8%
COC(=O)/C=C1\C(=O)N(c2nc3ccccc3s2)C(=S)N1c1ccc(F)cc1	3.22%
O=C(N/C(=C\c1ccccc1)C(=O)N1CCN(CCO)CC1)c1ccccc1	-6.53%

SMILES	inhibition
Cn1cc(C(=O)NP(=O)(N2CCOCC2)N2CCOCC2)c2ccccc21	4.83%
CCc1nc(SCc2ccc(C(=O)OC)o2)n[nH]1	1.73%
COc1cc(C(=O)Nc2ccc(-n3cnnn3)c(C)c2)cc(OC)c1OC	-2.46%
Cc1ccc2[nH]c(=O)c(CN(Cc3ccco3)S(=O)(=O)c3c(C)ccc4nsnc34)cc2c1	1.42%
COc1ccc(NC(=O)C/C(C)=N/NC(=O)C(=O)NC(C)C)c(OC)c1	-3.77%
CCOc1ccc(NC(=O)c2cnccn2)cc1	7.63%
CCCCOC(=O)c1ccc(NC(=O)c2cnccn2)cc1	79.1%
O=C(O)Cc1ccc(NC(=O)c2cnccn2)cc1	2%
CCOC(=O)c1ccc(NC(=O)c2cnccn2)cc1	38.2%
COCCNc1ccc(-c2nn(C)c(=O)c3ccccc23)cc1[N+](=O)[O-]	-0.74%
CN1CCN(C(=O)c2ccc(N3CCCC3=O)cc2)CC1	-13.8%
COc1c(C)cccc1C(=O)Nc1ccc(N2CCOCC2)c(Cl)c1	6.42%
C/C(=N/NC(=O)CNC(=O)CCc1ccccc1)c1ccc(Cl)cc1	-2.99%
O=C(Oc1ccccc1)c1c(Cl)cccc1P(=O)(O)O	-3.52%
CCCc1nnc(-c2cc(OC)c(OC)c(OC)c2)o1	0.88%
Nc1nnc(SCCCC(=O)c2ccc(F)cc2)s1	7.95%
Nc1nnc(SCCCC(=O)c2ccc(Br)cc2)s1	0.26%
Cc1c(C(=O)Nc2cccc3cccnc23)oc2ccccc12	-1.97%
O=[N+]([O-])c1ccccc1OCCOCCOc1cccc2cccnc12	-5.36%
NC(=O)c1ccc(Oc2cccc3cccnc23)c([N+](=O)[O-])c1	49.5%
CCc1nc2ccccc2c(C(=O)Oc2cccc3cccnc23)c1C	22.1%
Cc1c(C(=O)O/N=C(\N)c2ccccn2)cccc1[N+](=O)[O-]	-0.03%
COc1ccc(CSc2cccc3cccnc23)cc1[N+](=O)[O-]	-0.94%
COc1ccccc1NC(=O)N1CCN(c2ccc(F)cc2)CC1	4.69%
COCCCNC(=S)N1CCC(NC(=O)c2ccco2)CC1	0.03%

SMILES	inhibition
CCCCOC(=O)N/N=C/C=C/c1ccccc1	5.74%
COc1ccc2[nH]cc(CCNC(=S)NC3CCCC3)c2c1	4.31%
NNC(=O)c1ccc(Cn2cc(Br)cn2)o1	-4.47%
CCn1cnc2cc(NCc3cccs3)ccc21	3.06%
CN(C)C(CNC(=S)Nc1cccc(Cl)c1)c1ccccc1 (centres undefined)	3.58%
Nc1cc2c(cc1C(=O)c1cccc(Br)c1)OCCO2	4.56%
Cc1ccc(NS(=O)(=O)c2cc(C(=O)Nc3cccc(N(C)S(C)(=O)=O)c3)ccc2C)c(C)c1	8.69%
COc1ccc(NC(=O)c2cccc(S(=O)(=O)Nc3ccc(Br)cc3)c2)cn1	7.12%
O=C(Nc1cccc(S(=O)(=O)Nc2ccc(Cl)cc2)c1)c1ccc[n+]([O-])c1	8.19%
Cc1ccc(NS(=O)(=O)c2cc(NC(=O)c3cc4c(s3)CCCC4)ccc2C)c(C)c1	6.18%
CS(=O)(=O)N1CCCC(C(=O)NCCN2CCC(Cc3ccccc3)CC2)C1 (centres undefined)	3.9%
CCN(CC)C(=O)C(=O)c1ccn(-c2c(C)csc2C(=O)OC)c1	10.3%
COc1cccc(/C=C(\C#N)C(=O)NC2CCS(=O)(=O)C2)c1 (centres undefined)	-1.08%
Brc1ccc(C2C3=C(Nc4ncnn42)c2ccccc2OC3c2ccncc2)cc1 (centres undefined)	3.46%
Fc1ccc(C2C3=C(Nc4ncnn42)c2ccccc2OC3c2ccncc2)cc1 (centres undefined)	1.81%
Cc1ccc(C2c3c(oc4ccccc4c3=O)C(=O)N2c2nncs2)cc1 (centres undefined)	-7.54%
COc1ccc(CCNC(=O)c2cc(-c3ccccc3OC)on2)cc1OC	-17.8%
O=S1(=O)CCC(=Nc2ccc(Cl)cc2)c2ccsc21	3.58%
COc1ccc(C(=O)O/N=C2\CCS(=O)(=O)c3sccc32)cc1	-3.81%
COc1ccc(Cl)cc1S(=O)(=O)Oc1ccc(NC(C)=O)cc1	-3.14%
C=CCSc1nc(NC)c2sccc2n1	64.3%
C=CCNc1nc(SC)nc2ccsc12	19.7%
Cc1oc(C)c(C(=O)O)c1COc1ccc(C(=O)O)cc1	-4.93%
CN(C)c1oc(COc2ccc(F)cc2)nc1C#N	0.53%
